Test results published in PubChem BioAssay (NCATS).
Records with an inconclusive call do not appear. Where a call stands in place of a potency, no number is given. A number with no mark means an inactive call. Calls of active or inactive are those of the source. Unless noted, calls come from the whole dose curve; as a rule, active = well fitted curve in the direction sought with a large enough effect; inconclusive = small, poorly fitted or top-dose-only effect, or another doubt; inactive = no such curve, though single readings can be large; an effect the other way counts as inactive or inconclusive.

Key:
[1] = target: Voltage-gated inwardly rectifying potassium channel KCNH2 (Homo sapiens) (UniProt Q12809); assay: qHTS Assay for Small Molecule Inhibitors of the Human hERG Channel Activity (AID 588834);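 note: top concentration of the series differs between compounds; lower thallium flux fluorescence means stronger hERG block; nearly all actives have a fitted effect of over 50% in size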
Procedure, shortened: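 Thallium serves as surrogate for K+ influx through BacMam-delivered hERG in U2OS cells. Compounds are added for about 10 minutes after dye loading; stimulation buffer then starts flux, monitored kinetically on FDSS.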

[2] = target: Luciferin 4-monooxygenase (Photinus pyralis) (UniProt P08659); assay: Biochemical firefly luciferase enzyme assay for NPC (AID 624030);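 note: purified P. pyralis luciferase at 10 nM with luciferin and ATP substrate; series mostly up to about 59 µM; nearly all actives have a fitted effect of over 70% in size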
Procedure, shortened: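 Direct inhibition of firefly luciferase enzyme (10 nM final, 50 mM Tris Acetate) assessed by luminescence within 5 minutes. Percent activity scaled between DMSO and PTC124 positive control, with concentration-effect curves classified by fit quality and response.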

[3] = S16 Schwann cell viability assay (CellTiter-Glo assay) (AID 624031);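 note: native untransfected S16 rat Schwann cells; cellular ATP luminescence as a viability measure; series mostly up to about 58 µM; nearly all actives have a fitted effect of over 70% in size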
Procedure, shortened: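 Parental S16 cells, 24 h compound, 37 °C. ATP-luminescence viability; DMSO = 0% activity, empty wells as reference; curves classified by fit quality and efficacy.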

[4] = S16 Schwann cell PMP22 intronic element firefly luciferase assay (AID 624032); note: nearly all actives have a fitted effect of over 30% in size; note: potency is the fitted concentration of half-maximal effect
Procedure, shortened: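 Luciferase reporter of PMP22 intronic-element expression in stably transfected S16 rat Schwann cells, read by ONE-Glo luminescence after 24 h compound exposure at 37 C. Activity scaled between DMSO (0%) and positive-control PTC124; concentration-effect curves quality-classified.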

[5] = S16 Schwann cell PMP22 intronic element beta-lactamase assay (AID 624044; calls by dose curve; note: nearly all actives have a fitted effect of over 15% in size; note: potency is the fitted concentration of half-maximal effect)
Procedure, shortened: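 Beta-lactamase reporter under a PMP22 intronic regulatory element in stable S16 rat Schwann cells; 24 h compound exposure. 460 nm blue signal normalized between DMSO (0%) and potassium clavulanate, with 535 nm FRET tracking viability; curves classed by r2 and response.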

[6] = target: Thyroid hormone receptor beta (Homo sapiens) (UniProt P10828); assay: qHTS assay for small molecule antagonists of thyroid hormone receptor beta signaling (AID 588547; active = well fitted inhibition curve with a large enough effect in the signal ratio, with a control signal flat, not every such curve was filed as active; the % refers to the signal ratio;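 note: cells stimulated with 0.4 nM T3 agonist during compound exposure; series mostly up to about 77 µM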); settings: TR-UAS-bla HEK293, beta-lactamase ratio, antagonist mode, 18 h
Procedure, shortened: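 Inhibition of T3-driven (0.4nM final) beta-lactamase reporter activity was measured over 0.59 nM to 92 uM compound after 18 h at 37 C. The cells were GripTite HEK293 TR-UAS-bla in charcoal/dextran-stripped serum, with CCF4 ratio read-out and IC50 from Hill fits.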

Chain of Luciferin 4-monooxygenase (Photinus pyralis) (P08659 whole entry, looked up): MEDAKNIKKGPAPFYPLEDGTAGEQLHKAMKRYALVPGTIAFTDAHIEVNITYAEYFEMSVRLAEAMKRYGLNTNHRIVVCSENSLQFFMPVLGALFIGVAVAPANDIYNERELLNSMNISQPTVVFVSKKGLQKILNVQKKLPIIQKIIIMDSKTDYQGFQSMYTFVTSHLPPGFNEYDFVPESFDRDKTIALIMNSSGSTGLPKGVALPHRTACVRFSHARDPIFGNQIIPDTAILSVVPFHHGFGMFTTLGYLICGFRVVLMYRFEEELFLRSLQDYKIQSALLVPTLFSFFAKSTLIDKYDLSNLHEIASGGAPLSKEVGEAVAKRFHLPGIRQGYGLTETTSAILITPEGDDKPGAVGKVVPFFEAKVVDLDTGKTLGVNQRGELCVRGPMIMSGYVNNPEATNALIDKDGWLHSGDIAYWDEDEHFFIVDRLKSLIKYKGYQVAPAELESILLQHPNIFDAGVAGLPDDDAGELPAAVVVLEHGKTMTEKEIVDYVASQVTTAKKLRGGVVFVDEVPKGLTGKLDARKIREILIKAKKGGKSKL
Chain of Voltage-gated inwardly rectifying potassium channel KCNH2 (Homo sapiens) (Q12809 whole entry, looked up): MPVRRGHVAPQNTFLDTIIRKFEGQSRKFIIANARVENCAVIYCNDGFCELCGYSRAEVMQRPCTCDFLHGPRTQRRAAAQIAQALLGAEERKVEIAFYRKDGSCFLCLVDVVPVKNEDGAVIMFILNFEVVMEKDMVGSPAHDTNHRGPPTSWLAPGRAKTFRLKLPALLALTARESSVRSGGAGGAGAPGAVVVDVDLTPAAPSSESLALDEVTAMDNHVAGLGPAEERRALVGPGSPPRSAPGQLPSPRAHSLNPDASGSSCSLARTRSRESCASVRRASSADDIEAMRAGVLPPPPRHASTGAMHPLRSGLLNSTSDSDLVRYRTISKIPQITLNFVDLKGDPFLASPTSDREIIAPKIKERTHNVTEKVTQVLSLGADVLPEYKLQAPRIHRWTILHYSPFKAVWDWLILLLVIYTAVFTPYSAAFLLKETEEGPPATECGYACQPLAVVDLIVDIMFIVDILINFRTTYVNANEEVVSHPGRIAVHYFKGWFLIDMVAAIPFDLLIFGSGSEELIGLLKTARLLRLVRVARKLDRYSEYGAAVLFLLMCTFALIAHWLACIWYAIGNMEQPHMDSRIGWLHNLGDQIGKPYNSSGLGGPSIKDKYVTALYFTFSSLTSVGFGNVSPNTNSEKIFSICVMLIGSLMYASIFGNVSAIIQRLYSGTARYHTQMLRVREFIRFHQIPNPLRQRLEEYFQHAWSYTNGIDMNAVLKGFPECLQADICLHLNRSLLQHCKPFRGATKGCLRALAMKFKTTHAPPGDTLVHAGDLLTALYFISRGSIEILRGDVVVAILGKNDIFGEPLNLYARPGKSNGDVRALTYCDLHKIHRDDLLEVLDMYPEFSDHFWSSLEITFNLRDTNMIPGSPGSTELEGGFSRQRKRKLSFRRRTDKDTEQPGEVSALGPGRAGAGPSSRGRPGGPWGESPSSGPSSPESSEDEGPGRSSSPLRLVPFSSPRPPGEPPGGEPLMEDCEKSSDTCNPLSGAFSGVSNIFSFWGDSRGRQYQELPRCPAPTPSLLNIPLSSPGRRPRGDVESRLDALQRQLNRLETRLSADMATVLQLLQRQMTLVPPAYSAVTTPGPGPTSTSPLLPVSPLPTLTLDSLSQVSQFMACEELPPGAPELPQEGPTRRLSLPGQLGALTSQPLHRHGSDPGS
Chain of Thyroid hormone receptor beta (Homo sapiens) (P10828 whole entry, looked up): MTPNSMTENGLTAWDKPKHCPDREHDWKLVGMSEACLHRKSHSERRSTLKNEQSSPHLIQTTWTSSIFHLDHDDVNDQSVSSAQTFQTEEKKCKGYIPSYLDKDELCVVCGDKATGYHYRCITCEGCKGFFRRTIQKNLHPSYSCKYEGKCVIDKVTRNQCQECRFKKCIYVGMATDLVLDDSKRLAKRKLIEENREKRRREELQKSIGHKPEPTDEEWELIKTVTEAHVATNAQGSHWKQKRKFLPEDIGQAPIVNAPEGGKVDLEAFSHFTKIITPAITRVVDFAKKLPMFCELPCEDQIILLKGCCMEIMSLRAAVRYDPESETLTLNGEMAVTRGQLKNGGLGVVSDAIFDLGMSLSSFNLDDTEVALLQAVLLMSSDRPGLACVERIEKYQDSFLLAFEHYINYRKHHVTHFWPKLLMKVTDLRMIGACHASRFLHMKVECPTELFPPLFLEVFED

Question: For CN[C@H]1CCc2cc(OC)c(OC)c(OC)c2-c2ccc(OC)c(=O)cc21, which Potency [1] is on record?
Answer: The Potency was “inactive”.

Question: For C=C1C(=CC=C2CCC[C@]3(C)[C@@H]([C@H](C)C=C[C@H](C)C(C)C)CC[C@@H]23)C[C@@H](O)C[C@@H]1O, which Potency [2] is on record?
Answer: The Potency was “inactive”.

Question: For C[C@H]1C[C@@H]2[C@@H]([C@@H](O)C[C@@]3(C)[C@H]2CC[C@]3(O)C(=O)CO)[C@@]2(C)C=CC(=O)C=C12, which Potency [1] is on record?
Answer: Its Potency is “inactive”.

Question: And the Potency [2]?
Answer: Its Potency is “inactive”.

Question: And the outcome [3]?
Answer: The outcome was “inactive”.

Question: And the Potency [4]?
Answer: The Potency was “inactive”.

Question: What about the Potency [5] of the same compound?
Answer: The Potency was “inactive”.

Question: What does the source list for CC[C@H]1CN2CCc3cc(OC)c(OC)cc3[C@H]2C[C@@H]1C[C@@H]1NCCc2cc(OC)c(OC)cc21?
Answer: Potency [2]: inactive; outcome [3]: inactive

Question: For O=C(O)CCCc1c[nH]c2ccccc12, which activity change % (negative = inhibition) [6] is on record?
Answer: Its activity change % (negative = inhibition) is 3.26%.

Question: With Nc1ccn([C@@H]2O[C@H](CO)[C@H](O)C2(F)F)c(=O)n1 as the compound, how does the Potency [1] read?
Answer: Its Potency is “inactive”.

Question: And the Potency [2]?
Answer: Its Potency is “inactive”.

Question: And the Potency [4]?
Answer: Its Potency is “inactive”.

Question: What about the Potency [5] of the same compound?
Answer: Its Potency is 562 nM (active).

Question: With CN1c2cc(O)c(N=NC(N)=O)cc2CC1S(=O)(=O)O (centres undefined) as the compound, how does the Potency [1] read?
Answer: Its Potency is “inactive”.

Question: What about the Potency [2] of the same compound?
Answer: The Potency was “inactive”.

Question: What about the outcome [3] of the same compound?
Answer: Its outcome is “inactive”.

Question: And the Potency [4]?
Answer: Its Potency is “inactive”.

Question: And the Potency [5]?
Answer: Its Potency is “inactive”.

Question: Which results are given for Nc1ccc(S(=O)(=O)Nc2ncccn2)cc1?
Answer: Potency [1]: inactive; outcome [3]: inactive; Potency [4]: 6910 nM (active); Potency [5]: inactive

Question: What does the source list for CCC1=C[C@@H]2CN(C1)Cc1c([nH]c3ccccc13)[C@@](C(=O)OC)(c1cc3c(cc1OC)N(C)[C@@H]1[C@@](O)(C(=O)OC)[C@H](OC(C)=O)[C@]4(CC)C=CCN5CC[C@]31[C@@H]54)C2?
Answer: Potency [2]: inactive; outcome [3]: inactive; Potency [4]: 907 nM (active)

Question: Which Potency [2] does the source give for CC1(C)O[C@@H]2C[C@@H]3[C@H]4C[C@@H](F)C5=CC(=O)C=C[C@]5(C)[C@@]4(F)[C@@H](O)C[C@]3(C)[C@]2(C(=O)CO)O1 here?
Answer: The Potency was “inactive”.

Question: And the outcome [3]?
Answer: The outcome was “inactive”.

Question: What about the Potency [4] of the same compound?
Answer: Its Potency is “inactive”.

Question: What about the Potency [5] of the same compound?
Answer: Its Potency is “inactive”.

Question: Which Potency [1] does the source give for COc1ccc(CC2c3cc(OC)c(OC)cc3CC[N+]2(C)CCC(=O)OCCCCCOC(=O)CC[N+]2(C)CCc3cc(OC)c(OC)cc3C2Cc2ccc(OC)c(OC)c2)cc1OC (centres undefined) here?
Answer: Its Potency is “inactive”.

Question: For COC(=O)C[C@](O)(CCCC(C)(C)O)C(=O)O[C@@H]1C(OC)=C[C@]23CCCN2CCc2cc4c(cc2[C@H]13)OCO4, which Potency [1] is on record?
Answer: The Potency was “inactive”.

Question: What about the Potency [2] of the same compound?
Answer: Its Potency is “inactive”.

Question: And the outcome [3]?
Answer: The outcome was “inactive”.
